{"source": "PubChem BioAssay AID1159580", "about": "(chemical genetic matrix, 2015)", "assay": "chemical genetic growth profiling, strain panel (AID 1159580);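 further: tested at 20 µM; growth read once vehicle control cultures reached saturation at 30 °C; 1 = growth at the plate median or of vehicle wells; lower values mean less growth of the strain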", "settings": "S. cerevisiae deletion strains, growth OD", "note": "The whole screen tested about 5,500 compounds, of which about 2,000 (36%) were called active. Inconclusive results (about 18%) are left out. This is one part of the list. A number with no mark means an inactive call. No stated cut-off is given here; in the data, active means normalized growth mostly below about 0.91 (no sharp cut-off); inconclusive means no clear call, values can overlap the other calls; inactive means mostly above about 0.92."}
{"compound": "CC(C)=CCC/C(C)=C/CC/C(C)=C/CC/C(C)=C/CC/C(C)=C/CC/C(C)=C/CC/C(C)=C/CC/C(C)=C/CC/C(C)=C/CO", "values": [{"measurement": "normalized growth", "setting": "locus YAL021C, strain ccr4, active compounds read low", "value": 0.988}, {"measurement": "normalized growth", "setting": "locus YAL026C, strain drs2, active compounds read low", "value": 1}, {"measurement": "normalized growth", "setting": "locus YAL030W, strain snc1, active compounds read low", "value": 0.993}, {"measurement": "normalized growth", "setting": "locus YBL061C, strain skt5, active compounds read low", "value": 0.988}, {"measurement": "normalized growth", "setting": "locus YBR009C, strain hhf1, active compounds read low", "value": 0.995}, {"measurement": "normalized growth", "setting": "locus YBR023C, strain chs3, active compounds read low", "value": 1}, {"measurement": "normalized growth", "setting": "locus YBR171W, strain sec66, active compounds read low", "value": 1}, {"measurement": "normalized growth", "setting": "locus YBR231C, strain swc5, active compounds read low", "value": 0.986}, {"measurement": "normalized growth", "setting": "locus YBR279W, strain paf1, active compounds read low", "value": 0.966}, {"measurement": "normalized growth", "setting": "locus YCL011C, strain gbp2, active compounds read low", "value": 0.985}, {"measurement": "normalized growth", "setting": "locus YCL016C, strain dcc1, active compounds read low", "value": 0.99}, {"measurement": "normalized growth", "setting": "locus YCL061C, strain MRC1, active compounds read low", "value": 0.994}, {"measurement": "normalized growth", "setting": "locus YCL069W, strain vba3, active compounds read low", "value": 0.99}, {"measurement": "normalized growth", "setting": "locus YCR088W, strain abp1, active compounds read low", "value": 0.988}, {"measurement": "normalized growth", "setting": "locus YDL005C, strain med2, active compounds read low", "value": 0.992}, {"measurement": "normalized growth", "setting": "locus YDL040C, strain nat1, active compounds read low", "value": 0.992}, {"measurement": "normalized growth", "setting": "locus YDR001C, strain nth1, active compounds read low", "value": 0.99}, {"measurement": "normalized growth", "setting": "locus YDR069C, strain doa4, active compounds read low", "value": 1.01}, {"measurement": "normalized growth", "setting": "locus YDR137W, strain rgp1, active compounds read low", "value": 1.01}, {"measurement": "normalized growth", "setting": "locus YDR159W, strain sac3, active compounds read low", "value": 1.1}, {"measurement": "normalized growth", "setting": "locus YDR195W, strain ref2", "value": 0.997}, {"measurement": "normalized growth", "setting": "locus YDR297W, strain sur2, active compounds read low", "value": 0.99}, {"measurement": "normalized growth", "setting": "locus YDR334W, strain swr1, active compounds read low", "value": 1.01}, {"measurement": "normalized growth", "setting": "locus YDR335W, strain msn5, active compounds read low", "value": 1}, {"measurement": "normalized growth", "setting": "locus YDR392W, strain spt3, active compounds read low", "value": 1.11}, {"measurement": "normalized growth", "setting": "locus YEL003W, strain gim4, active compounds read low", "value": 1}, {"measurement": "normalized growth", "setting": "locus YEL037C, strain rad23, active compounds read low", "value": 1.02}, {"measurement": "normalized growth", "setting": "locus YEL061C, strain CIN8 (second series), active compounds read low", "value": 0.998}, {"measurement": "normalized growth", "setting": "locus YER015W, strain faa2, active compounds read low", "value": 0.995}, {"measurement": "normalized growth", "setting": "locus YER016W, strain bim1, active compounds read low", "value": 0.991}, {"measurement": "normalized growth", "setting": "locus YER111C, strain swi4, active compounds read low", "value": 0.996}, {"measurement": "normalized growth", "setting": "locus YER155C, strain BEM2 (second series), active compounds read low", "value": 1.01}, {"measurement": "normalized growth", "setting": "locus YFR010W, strain ubp6, active compounds read low", "value": 1.01}, {"measurement": "normalized growth", "setting": "locus YGL167C, strain pmr1, active compounds read low", "value": 1}, {"measurement": "normalized growth", "setting": "locus YGL173C, strain kem1, active compounds read low", "value": 0.998}, {"measurement": "normalized growth", "setting": "locus YGL227W, strain vid30, active compounds read low", "value": 0.983}, {"measurement": "normalized growth", "setting": "locus YGL240W, strain doc1, active compounds read low", "value": 1.03}, {"measurement": "normalized growth", "setting": "locus YGL253W, strain hxk2, active compounds read low", "value": 0.983}, {"measurement": "normalized growth", "setting": "locus YHR013C, strain ard1, active compounds read low", "value": 0.987}, {"measurement": "normalized growth", "setting": "locus YHR027C, strain rpn1, active compounds read low", "value": 0.986}, {"measurement": "normalized growth", "setting": "locus YHR030C, strain SLT2, active compounds read low", "value": 1.02}, {"measurement": "normalized growth", "setting": "locus YHR079C, strain IRE1, active compounds read low", "value": 1.01}, {"measurement": "normalized growth", "setting": "locus YHR142W, strain chs7, active compounds read low", "value": 0.983}, {"measurement": "normalized growth", "setting": "locus YJL092W, strain hpr5, active compounds read low", "value": 1}, {"measurement": "normalized growth", "setting": "locus YJL095W, strain BCK1 (second series), active compounds read low", "value": 0.992}, {"measurement": "normalized growth", "setting": "locus YJL095W, strain BCK1, active compounds read low", "value": 1.01}, {"measurement": "normalized growth", "setting": "locus YJL115W, strain asf1, active compounds read low", "value": 0.989}, {"measurement": "normalized growth", "setting": "locus YJL129C, strain trk1, active compounds read low", "value": 0.961}, {"measurement": "normalized growth", "setting": "locus YJL154C, strain vps35, active compounds read low", "value": 0.995}, {"measurement": "normalized growth", "setting": "locus YJL164C, strain tpk1, active compounds read low", "value": 0.989}, {"measurement": "normalized growth", "setting": "locus YJL166W, strain qcr8, active compounds read low", "value": 0.991}, {"measurement": "normalized growth", "setting": "locus YJL187C, strain SWE1, active compounds read low", "value": 1}, {"measurement": "normalized growth", "setting": "locus YJR066W, strain TOR1, active compounds read low", "value": 0.975}, {"measurement": "normalized growth", "setting": "locus YKL160W, strain elf1, active compounds read low", "value": 0.996}, {"measurement": "normalized growth", "setting": "locus YKR026C, strain gcn3, active compounds read low", "value": 1}, {"measurement": "normalized growth", "setting": "locus YKR091W, strain srl3, active compounds read low", "value": 0.989}, {"measurement": "normalized growth", "setting": "locus YLL001W, strain dnm1, active compounds read low", "value": 0.976}, {"measurement": "normalized growth", "setting": "locus YLL026W, active compounds read low", "value": 0.995}, {"measurement": "normalized growth", "setting": "locus YLL041C, strain sdh2, active compounds read low", "value": 0.996}, {"measurement": "normalized growth", "setting": "locus YLR027C, strain aat2, active compounds read low", "value": 1.03}, {"measurement": "normalized growth", "setting": "locus YLR113W, strain HOG1, active compounds read low", "value": 0.971}, {"measurement": "normalized growth", "setting": "locus YLR221C, strain rsa3, active compounds read low", "value": 0.965}, {"measurement": "normalized growth", "setting": "locus YLR258W, strain gsy2, active compounds read low", "value": 0.992}, {"measurement": "normalized growth", "setting": "locus YLR262C, strain YPT6 (second series), active compounds read low", "value": 1.01}, {"measurement": "normalized growth", "setting": "locus YLR320W, strain mms22, active compounds read low", "value": 0.992}, {"measurement": "normalized growth", "setting": "locus YLR342W, strain FKS1, active compounds read low", "value": 0.993}, {"measurement": "normalized growth", "setting": "locus YLR357W, strain rsc2, active compounds read low", "value": 1.12}, {"measurement": "normalized growth", "setting": "locus YLR370C, strain arc18, active compounds read low", "value": 0.995}, {"measurement": "normalized growth", "setting": "locus YLR384C, strain iki3, active compounds read low", "value": 0.994}, {"measurement": "normalized growth", "setting": "locus YML120C, strain ndi1, active compounds read low", "value": 0.99}, {"measurement": "normalized growth", "setting": "locus YMR058W, strain fet3, active compounds read low", "value": 1.05}, {"measurement": "normalized growth", "setting": "locus YMR125W, strain sto1, active compounds read low", "value": 0.984}, {"measurement": "normalized growth", "setting": "locus YMR129W, active compounds read low", "value": 0.99}, {"measurement": "normalized growth", "setting": "locus YMR205C, strain PFK2, active compounds read low", "value": 0.982}, {"measurement": "normalized growth", "setting": "locus YMR231W, strain pep5, active compounds read low", "value": 1}, {"measurement": "normalized growth", "setting": "locus YNL071W, strain lat1, active compounds read low", "value": 0.992}, {"measurement": "normalized growth", "setting": "locus YNL183C, strain NPR1, active compounds read low", "value": 0.943}, {"measurement": "normalized growth", "setting": "locus YNL209W, strain ssb2, active compounds read low", "value": 0.991}, {"measurement": "normalized growth", "setting": "locus YNL248C, strain rpa49, active compounds read low", "value": "1.16 [resistant] (active)"}, {"measurement": "normalized growth", "setting": "locus YNL322C, strain KRE1 (second series), active compounds read low", "value": 0.982}, {"measurement": "normalized growth", "setting": "locus YNR049C, strain mso1, active compounds read low", "value": 1.02}, {"measurement": "normalized growth", "setting": "locus YOR001W, strain rrp6, active compounds read low", "value": 1.03}, {"measurement": "normalized growth", "setting": "locus YOR070C, strain gyp1, active compounds read low", "value": 0.986}, {"measurement": "normalized growth", "setting": "locus YOR080W, strain dia2, active compounds read low", "value": 1}, {"measurement": "normalized growth", "setting": "locus YOR083W, strain WHI5, active compounds read low", "value": 0.977}, {"measurement": "normalized growth", "setting": "locus YOR106W, strain vam3, active compounds read low", "value": 0.969}, {"measurement": "normalized growth", "setting": "locus YOR231W, strain MKK1, active compounds read low", "value": 1}, {"measurement": "normalized growth", "setting": "locus YOR265W, strain rbl2, active compounds read low", "value": 1.01}, {"measurement": "normalized growth", "setting": "locus YOR270C, strain vph1, active compounds read low", "value": 1.12}, {"measurement": "normalized growth", "setting": "locus YOR290C, strain snf2, active compounds read low", "value": 1.08}, {"measurement": "normalized growth", "setting": "locus YPL051W, strain arl3, active compounds read low", "value": 1.02}, {"measurement": "normalized growth", "setting": "locus YPL078C, strain atp4, active compounds read low", "value": 0.996}, {"measurement": "normalized growth", "setting": "locus YPL106C, strain sse1, active compounds read low", "value": 1}, {"measurement": "normalized growth", "setting": "locus YPL240C, strain hsp82, active compounds read low", "value": 1}, {"measurement": "normalized growth", "setting": "locus YPL256C, strain CLN2, active compounds read low", "value": 1.01}]}
